Only some compounds are listed: those with a hit (about 0.2% of all), similar ones and a draw of the others.
Bcl-XL Bim block: human Bim-Bcl-XL interaction inhibition; AID 1007; Bim peptide-Bcl-XL binding, bead flow cytometry, fluorescence; inhibition, % at 10 µM; Q07817; hit rate 0.04% among 190,000
Target sequence (Q07817 whole entry, looked up): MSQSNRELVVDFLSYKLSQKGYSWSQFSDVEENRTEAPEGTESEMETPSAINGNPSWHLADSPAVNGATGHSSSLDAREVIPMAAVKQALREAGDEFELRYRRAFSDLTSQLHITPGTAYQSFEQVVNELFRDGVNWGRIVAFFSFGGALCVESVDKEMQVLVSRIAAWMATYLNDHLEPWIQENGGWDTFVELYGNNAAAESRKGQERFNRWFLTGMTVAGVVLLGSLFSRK
Bim-Bcl-B: inhibitors of Bim-Bcl-B interaction, human. hit rate 0.073% among 190,000. Q9HD36. inhibition, % at 10 µM. bead-based flow cytometry, Bim peptide-Bcl-B binding;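 further: 0% = tracer peptide without compound and 100% = reference inhibitor peptide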
Bcl-2 Bim block: disrupts Bim peptide binding to human Bcl-2 | inhibition, % at 10 µM | Bead-based flow cytometry, Bim peptide-Bcl-2 binding | P10415 | hit rate 0.06% among 190,000; in the data active means inhibition above about 40%;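 further: 0% = no compound wells with probe peptide and 100% = reference peptide inhibitor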
Target sequence (P10415 whole entry, looked up): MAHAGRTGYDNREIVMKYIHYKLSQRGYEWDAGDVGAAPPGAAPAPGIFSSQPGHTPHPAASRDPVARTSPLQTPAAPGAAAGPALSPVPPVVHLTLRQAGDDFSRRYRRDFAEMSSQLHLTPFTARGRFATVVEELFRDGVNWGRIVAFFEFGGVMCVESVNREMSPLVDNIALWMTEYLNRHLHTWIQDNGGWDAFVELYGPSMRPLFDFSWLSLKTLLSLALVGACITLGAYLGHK
Bfl-1 Bim block: inhibitors of Bim-Bfl-1 interaction, human. Q16548. Bead-based flow cytometry, Bim-Bfl-1 binding inhibition. inhibition, % at 10 µM. hit rate 0.12% among 190,000. AID 1008;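 further: 0% = wells without compound plus tracer and 100% = blocker peptide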
Bcl-W Bim block: human Bim-Bcl-W interaction inhibition. inhibition, % at 10 µM. Q92843. hit rate 0.02% among 190,000. bead-based flow cytometry, Bim peptide-Bcl-W binding;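 further: 0% = bound tracer without compound and 100% = peptide blocker; higher means less fluorescent Bim peptide bound to Bcl-W beads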
* hit, by the source's call. Unless noted, no stated cut-off is given here; in the data, active means inhibition above about 40%.

Screening Cc1cc(N/C(=N/S(=O)(=O)c2cc(F)ccc2F)c2ccccc2)n(-c2ccccc2)n1 returned Bcl-XL Bim block 16, Bim-Bcl-B 66*, Bcl-2 Bim block 50*, Bfl-1 Bim block 19 and Bcl-W Bim block 18.
CC(NCc1ccc(-c2ccccc2)cc1)C(O)c1ccccc1 (stereo unspecified) was read as Bcl-XL Bim block 40*, Bim-Bcl-B 15, Bcl-2 Bim block 30, Bfl-1 Bim block 39 and Bcl-W Bim block 24.
Cc1ccc(Nc2nc(CSc3nnc(-c4cccnc4)n3-c3ccccc3C)cs2)cc1 was read as Bcl-XL Bim block 32, Bim-Bcl-B 14, Bcl-2 Bim block 29, Bfl-1 Bim block 42* and Bcl-W Bim block 25.
`COC(=O)/C(=C/c1c[nH]c2ccccc12)NC(C)=O` gave Bcl-XL Bim block -4, Bim-Bcl-B -2, Bcl-2 Bim block -5, Bfl-1 Bim block 0 and Bcl-W Bim block -1.
For CC1CN(C(=O)c2cc3cc([N+](=O)[O-])ccc3s2)CC(C)O1 (stereo unspecified) the results were Bcl-XL Bim block -3, Bim-Bcl-B -3, Bcl-2 Bim block -1, Bfl-1 Bim block -6 and Bcl-W Bim block -1.
COc1cccc(C(=O)/C=C/Nc2ccc(S(=O)(=O)Nc3onc(C)c3C)cc2)c1 was read as Bcl-XL Bim block 3, Bim-Bcl-B 78*, Bcl-2 Bim block 82*, Bfl-1 Bim block 53* and Bcl-W Bim block 17.
CCn1ncc(NC(=S)NCCc2ccccc2)c1C(N)=O was read as Bcl-XL Bim block -3, Bim-Bcl-B -5, Bcl-2 Bim block 0, Bfl-1 Bim block 3 and Bcl-W Bim block -1.
Screening Cc1ccccc1-n1c(SCc2csc(Nc3ccccc3)n2)nnc1-c1cccnc1 returned Bcl-XL Bim block -4, Bim-Bcl-B -11, Bcl-2 Bim block -7, Bfl-1 Bim block -7 and Bcl-W Bim block -6.
Screening C#CCn1c(=O)cc(C)c2ccccc21 returned Bcl-XL Bim block -1, Bim-Bcl-B -4, Bcl-2 Bim block -4, Bfl-1 Bim block -5 and Bcl-W Bim block 1.
Cc1nc2scc(-c3ccccc3)c2c(=O)n1N=C1C=CC(=O)C=C1 was read as Bcl-XL Bim block 4, Bim-Bcl-B -1, Bcl-2 Bim block 17, Bfl-1 Bim block 40* and Bcl-W Bim block 19.
`O=C1c2ccccc2C(=O)c2cc(S(=O)(=O)Nc3ccccc3)ccc21` gave Bcl-XL Bim block -6, Bim-Bcl-B 41*, Bcl-2 Bim block 0, Bfl-1 Bim block -1 and Bcl-W Bim block -5.
Screening Cc1ccc(-n2[nH]c(C)c(/C=N/Nc3ccc([N+](=O)[O-])cc3[N+](=O)[O-])c2=O)cc1C returned Bcl-XL Bim block 43*, Bim-Bcl-B 42*, Bcl-2 Bim block 25, Bfl-1 Bim block 42* and Bcl-W Bim block 30.
CN(C)S(=O)(=O)N(CC(=O)Nc1ccccc1C(F)(F)F)c1ccccc1 was read as Bcl-XL Bim block 19, Bcl-2 Bim block 86* and Bcl-W Bim block 17.
Screening O=C(C1CCC(Cn2c(=S)[nH]c3ccccc3c2=O)CC1)N1CCOCC1 (stereo unspecified) returned Bcl-XL Bim block -2, Bim-Bcl-B -2, Bcl-2 Bim block -3, Bfl-1 Bim block -3 and Bcl-W Bim block 0.
`O=C(COC(=O)c1ccco1)NCc1ccc(F)cc1` gave Bcl-XL Bim block -2, Bim-Bcl-B -3, Bcl-2 Bim block 0, Bfl-1 Bim block -2 and Bcl-W Bim block 0.
Screening Cc1ccc(NC(=O)C/C(N)=N/OC(=O)c2ccccc2)cc1 returned Bcl-XL Bim block 2, Bim-Bcl-B 64*, Bcl-2 Bim block 73*, Bfl-1 Bim block 51* and Bcl-W Bim block 0.
CCCCOC(=O)c1nc(Cl)c(Cl)c(N)c1Cl was read as Bcl-XL Bim block 3, Bim-Bcl-B 42*, Bcl-2 Bim block 25, Bfl-1 Bim block 2 and Bcl-W Bim block -2.
CNc1ccc(Br)cc(C(=O)/C=C/c2cc(OC)ccc2OC)c1=O was read as Bcl-XL Bim block 26, Bim-Bcl-B -21, Bcl-2 Bim block 25, Bfl-1 Bim block 42* and Bcl-W Bim block 22.
Screening CCOC(=O)C1CCN(C(=O)Nc2ccc3nc(-c4ccco4)c(-c4ccco4)nc3c2)CC1 returned Bcl-XL Bim block 19, Bim-Bcl-B 15, Bcl-2 Bim block 35, Bfl-1 Bim block 60* and Bcl-W Bim block 38.
For CC(O)CNCc1ccc(-c2ccccc2)cc1 (stereo unspecified) the results were Bcl-XL Bim block 0, Bim-Bcl-B 0, Bcl-2 Bim block 2, Bfl-1 Bim block -1 and Bcl-W Bim block 2.
`NC(=O)c1sc2nc3c(c(-c4ccco4)c2c1N)CCC3` gave Bcl-XL Bim block 14, Bim-Bcl-B 7, Bcl-2 Bim block 2, Bfl-1 Bim block 8 and Bcl-W Bim block 12.
COc1cccc(NC(=S)N2CCn3cccc3C2c2cccnc2)c1 (stereo unspecified) was read as Bcl-XL Bim block -2, Bim-Bcl-B 7, Bcl-2 Bim block 2, Bfl-1 Bim block 3 and Bcl-W Bim block 1.
For COC(=O)c1c(NC(=O)COc2ncnc3ccccc23)sc(C)c1C the results were Bcl-XL Bim block -1, Bim-Bcl-B 55*, Bcl-2 Bim block 38, Bfl-1 Bim block 6 and Bcl-W Bim block -4.
For Cc1nn(-c2ccccn2)c2c1C(=O)C(Br)CC2 (stereo unspecified) the results were Bcl-XL Bim block 12, Bim-Bcl-B 0, Bcl-2 Bim block 24, Bfl-1 Bim block 59* and Bcl-W Bim block 35.
`CN1CCN(C2=C(Cl)C(=O)C(c3cnc(N4CCCCC4)s3)=C(Cl)C2=O)CC1` gave Bcl-XL Bim block 26, Bim-Bcl-B 58*, Bcl-2 Bim block 44*, Bfl-1 Bim block 54* and Bcl-W Bim block 30.
CCOC(=O)c1cnc(N2CCN(C(=O)OCC)CC2)[nH]c1=O was read as Bcl-XL Bim block -3, Bim-Bcl-B -3, Bcl-2 Bim block -2, Bfl-1 Bim block -9 and Bcl-W Bim block 0.
For O=C(NN=C1CCC(c2ccccc2)CC1)c1cc2c(s1)CCCC2 (stereo unspecified) the results were Bcl-XL Bim block -13, Bim-Bcl-B -6, Bcl-2 Bim block -1, Bfl-1 Bim block -10 and Bcl-W Bim block -4.
`Cc1ccc(NC(=O)N2CCCC2C(=O)NCC2CCCO2)cc1` (stereo unspecified) gave Bcl-XL Bim block 0, Bim-Bcl-B 0, Bcl-2 Bim block -2, Bfl-1 Bim block -6 and Bcl-W Bim block 0.
CCOc1c(Cl)cc(CNc2ccc(N3CCCC3)cc2)cc1OC was read as Bcl-XL Bim block 1, Bim-Bcl-B -11, Bcl-2 Bim block 12, Bfl-1 Bim block 41* and Bcl-W Bim block 15.
`CCOC(=O)C1=C(O)/C(=C\c2ccc(OC)c(OC)c2)N=C1C` gave Bcl-XL Bim block -4, Bim-Bcl-B 0, Bcl-2 Bim block -1, Bfl-1 Bim block -2 and Bcl-W Bim block -3.
Screening CC(C)(C)C1CCC(=NNC(=O)c2cc3c(s2)CCCC3)CC1 (stereo unspecified) returned Bcl-XL Bim block 43*, Bim-Bcl-B 26, Bcl-2 Bim block 29, Bfl-1 Bim block 44* and Bcl-W Bim block 41*.
